Test results: PubChem BioAssay (Tox21)
Results filed as inconclusive are left out. The source made the active and inactive calls. Unless noted, calls come from the whole dose curve; as a rule, active = well fitted curve in the direction sought with a large enough effect in the repeat runs; inconclusive = weak or mixed curves; inactive = no such curve, though single readings can be large; an effect the other way counts as inactive or inconclusive.

Tests used:
[1] = qHTS assay to identify aromatase inhibitors - cell viability counter screen (AID 743084);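 note: cells stimulated with testosterone during compound exposure; nearly all actives have a fitted effect of over 55% in size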; note: potency is the fitted concentration of half-maximal effect
[2] = qHTS assay to identify small molecule that activate the aryl hydrocarbon receptor (AhR) signaling pathway - cell viability counter screen (AID 743086);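 note: HepG2 liver cells carrying the AhR DRE luciferase reporter; series mostly up to about 70 µM; nearly all actives have a fitted effect of over 45% in size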
Summary of the method: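 HepG2-AhR-luc (HG2L7.5c1) cells, 4000/well, treated 24 h at 37 C with compound; viability measured as CellTiter-Fluor fluorescence after 30 min in the same wells as the luciferase read.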

[3] = target: Peroxisome proliferator-activated receptor gamma (Homo sapiens) (UniProt P37231); test: qHTS assay to identify small molecule agonists of the peroxisome proliferator-activated receptor gamma (PPARg) signaling pathway (AID 743094; active = well fitted activation curve with a large enough effect in the signal ratio in the repeat runs, not every such curve was filed as active; the % refers to the signal ratio)
Summary of the method: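 Cell-based bla reporter, HEK293H background, PPARg-driven UAS. Pre-incubation 5 h, 37C, 5% CO2. Compound 17 h, 37C. Substrate 1 h RT; fluorescence.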

[4] = target: Peroxisome proliferator-activated receptor gamma (Homo sapiens) (UniProt P37231); test: qHTS assay to identify small molecule antagonists of the peroxisome proliferator-activated receptor gamma (PPARg) signaling pathway (AID 743191; calls by dose curve; note: series mostly up to about 63 µM; nearly all actives have a fitted effect of over 30% in size)
Summary of the method: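 GeneBLAzer PPARg UAS-bla HEK293H cells, 5 h post-plating, exposed to compounds 17 h at 37C. LiveBLAzer B/G FRET substrate added for 1 h at room temperature; beta-lactamase reporter read by fluorescence intensity.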

[5] = qHTS assay to identify small molecule antagonists of the peroxisome proliferator-activated receptor gamma (PPARg) signaling pathway - cell viability counter screen (AID 743194); note: nearly all actives have a fitted effect of over 55% in size
Summary of the method: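 Cytotoxicity counter screen in PPARg-bla HEK293H cells, same wells as reporter assay. Compounds plus 50 nM rosiglitazone (final) for 17 h at 37 C, then viability read by CellTiter-Glo luminescence.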

[6] = qHTS assay for small molecule agonists of the antioxidant response element (ARE) signaling pathway (AID 743202; active = well fitted activation curve with a large enough effect in the signal ratio in the repeat runs, not every such curve was filed as active; the % refers to the signal ratio)
Summary of the method: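 HepG2 ARE-bla reporter line, 2,000 cells/well; 5 h preincubation 37 C/5% CO2; compound (DMSO) 16 h 37 C; B/G FRET substrate 2 h RT; fluorescence intensity.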

[7] = qHTS assay for small molecule agonists of the antioxidant response element (ARE) signaling pathway - cell viability counter screen (AID 743203; calls by dose curve; note: nearly all actives have a fitted effect of over 55% in size; note: potency is the fitted concentration of half-maximal effect)
Summary of the method: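 Measured in the same wells as the beta-lactamase ARE reporter, this read-out is CellTiter-Glo luminescence from HepG2 ARE-bla cells given compounds for 16 hrs.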

[8] = qHTS assay for small molecule activators of the heat shock response signaling pathway - cell viability counter screen (AID 743209); note: nearly all actives have a fitted effect of over 50% in size
Summary of the method: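 Same-well multiplex: after 2.5 h room-temperature incubation with LiveBLAzer B/G substrate and fluorescence reading, CellTiter-Glo reagent was added to HSE-bla HeLa cells that had received compound for 5 h at 37 C; luminescence read after 30 min.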

[9] = target: Aryl hydrocarbon receptor (Homo sapiens) (UniProt P35869); test: qHTS assay to identify small molecule that activate the aryl hydrocarbon receptor (AhR) signaling pathway (AID 743085); note: nearly all actives have a fitted effect of over 15% in size; note: potency is the fitted concentration of half-maximal effect;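 for activation: HG2L7.5c1 human HepG2 liver cells with stably integrated DRE-driven firefly reporter; series mostly up to about 70 µM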
Summary of the method: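 Compounds were tested in HepG2 hepatocellular carcinoma cells harbouring a stably integrated luciferase gene under control of 20 DREs. Increased reporter signal after 24 h treatment at 37C was taken as AhR activation.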

[10] = qHTS assay for small molecule activators of the heat shock response signaling pathway (AID 743210; active = well fitted activation curve with a large enough effect in the signal ratio in the repeat runs, with a control signal flat, not every such curve was filed as active; the % refers to the signal ratio;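 note: HeLa cells with beta-lactamase reporter driven by heat shock elements; series mostly up to about 63 µM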)
Summary of the method: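 Beta-lactamase reporter read-out: FRET substrate fluorescence after 2.5 h at RT, following 5 h compound treatment at 37 C of HeLa cells carrying HSE-driven bla reporter; quantitative HTS format.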
% is set by controls: 0 for no effect and ±100 for the full control effect.

Chain of Aryl hydrocarbon receptor (Homo sapiens) (P35869 whole entry, looked up): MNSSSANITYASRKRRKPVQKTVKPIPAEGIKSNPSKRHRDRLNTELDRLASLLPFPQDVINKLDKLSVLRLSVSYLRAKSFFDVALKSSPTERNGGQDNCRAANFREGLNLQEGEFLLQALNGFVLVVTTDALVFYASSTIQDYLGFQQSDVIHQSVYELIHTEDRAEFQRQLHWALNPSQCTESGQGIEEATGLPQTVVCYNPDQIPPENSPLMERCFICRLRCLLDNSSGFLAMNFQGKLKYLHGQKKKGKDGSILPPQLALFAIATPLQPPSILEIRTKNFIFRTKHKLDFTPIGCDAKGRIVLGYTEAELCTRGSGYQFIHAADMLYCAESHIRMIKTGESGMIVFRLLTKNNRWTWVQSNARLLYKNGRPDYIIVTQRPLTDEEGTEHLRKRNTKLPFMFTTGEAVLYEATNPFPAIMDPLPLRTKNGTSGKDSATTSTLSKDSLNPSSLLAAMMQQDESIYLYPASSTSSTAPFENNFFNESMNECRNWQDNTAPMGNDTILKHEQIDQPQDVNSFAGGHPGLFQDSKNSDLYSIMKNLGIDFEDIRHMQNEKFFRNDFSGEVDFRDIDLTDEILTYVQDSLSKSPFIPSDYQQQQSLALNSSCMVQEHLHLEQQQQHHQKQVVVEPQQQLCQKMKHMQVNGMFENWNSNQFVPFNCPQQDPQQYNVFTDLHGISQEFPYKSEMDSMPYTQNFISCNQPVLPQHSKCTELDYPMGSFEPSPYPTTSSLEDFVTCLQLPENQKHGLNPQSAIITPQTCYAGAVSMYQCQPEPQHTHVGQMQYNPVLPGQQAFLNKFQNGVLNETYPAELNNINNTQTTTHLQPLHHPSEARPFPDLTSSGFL
Chain of Peroxisome proliferator-activated receptor gamma (Homo sapiens) (P37231 whole entry, looked up): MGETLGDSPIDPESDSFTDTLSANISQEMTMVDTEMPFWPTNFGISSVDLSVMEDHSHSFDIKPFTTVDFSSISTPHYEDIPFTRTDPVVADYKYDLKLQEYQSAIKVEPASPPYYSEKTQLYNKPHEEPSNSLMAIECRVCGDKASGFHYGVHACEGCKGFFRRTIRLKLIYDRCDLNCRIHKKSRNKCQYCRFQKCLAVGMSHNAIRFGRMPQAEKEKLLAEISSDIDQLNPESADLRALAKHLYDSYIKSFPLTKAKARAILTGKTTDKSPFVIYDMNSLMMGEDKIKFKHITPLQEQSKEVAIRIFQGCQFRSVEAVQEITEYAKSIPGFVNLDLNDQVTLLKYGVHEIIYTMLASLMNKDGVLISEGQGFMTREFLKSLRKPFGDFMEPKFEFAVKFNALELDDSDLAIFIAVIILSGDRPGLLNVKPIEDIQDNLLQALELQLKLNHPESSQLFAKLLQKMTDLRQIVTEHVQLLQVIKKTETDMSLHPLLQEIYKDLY

CS(=O)(=O)c1ccc([C@@H](O)[C@@H](CF)NC(=O)C(Cl)Cl)cc1
inactive: Potency [1] | outcome [2] | Potency [3] | Potency [4] | Potency [5] | Potency [6] | Potency [7] | outcome [8]

COc1cc2c(cc1N)oc1ccccc12
inactive: Potency [1] | outcome [2] | Potency [3] | Potency [4] | Potency [6] | Potency [7] | outcome [8]

CCCCCOc1ccc(C2SC(=O)NC2=O)cc1OCC (configuration not stated)
active: Potency [9] 29.8 µM
inactive: Potency [1] | outcome [2] | Potency [5] | Potency [7] | outcome [8] | Potency [10]

CCOc1ccccc1N
inactive: Potency [1] | outcome [2] | Potency [3] | Potency [4] | Potency [5] | Potency [7] | outcome [8] | Potency [10]

CCCCNc1cc(C(=O)O)cc(S(N)(=O)=O)c1Oc1ccccc1
inactive: Potency [1] | Potency [9] | outcome [2] | Potency [5] | Potency [7] | outcome [8] | Potency [10]

CCCCC(=O)O[C@]1(C(=O)CO)[C@H](C)C[C@H]2[C@@H]3CCC4=CC(=O)C=C[C@]4(C)[C@@]3(F)[C@@H](O)C[C@@]21C
inactive: Potency [1] | Potency [9] | outcome [2] | Potency [5] | Potency [7] | outcome [8] | Potency [10]

CCOC(=O)COc1ccc2c(c1)CC(NCC(O)c1cccc(Cl)c1)CC2 (configuration not stated)
inactive: Potency [9] | Potency [3] | outcome [8]
active: Potency [1] 21.9 µM | Potency [7] 48.9 µM

CO[Si](C)(C)OC
inactive: Potency [1] | outcome [2] | Potency [3] | Potency [4] | Potency [5] | Potency [6] | Potency [7] | outcome [8] | Potency [10]

O=C(O)[C@@H]1CSCN1
inactive: Potency [1] | outcome [2] | Potency [3] | Potency [5] | Potency [6] | Potency [7] | outcome [8]

CN1[C@@H]2CC[C@H]1CC(OC(=O)c1c[nH]c3ccccc13)C2 (some centres not stated)
inactive: Potency [1] | Potency [9] | Potency [3] | Potency [5] | Potency [7] | outcome [8] | Potency [10]

NC(Cc1ccc(F)cc1)C(=O)O (configuration not stated)
inactive: activity change, negative = cytotoxicity [1] -2.35% [at 8.47 µM] | viability change, negative = cytotoxic [2] 2.78% [at 8.47 µM] | activation [3] 0.33% [at 7.08 µM] | activity change, negative = cytotoxicity [5] -1.09% [at 5.95 µM] | activation [6] -7.28% [at 8.36 µM] | viability change, negative = cytotoxic [7] -1.52% [at 8.36 µM] | activity change, negative = cytotoxicity [8] -7.91% [at 5.95 µM]

CC(C)NCC(O)COc1ccc(CCOCC2CC2)cc1 (configuration not stated)
inactive: Potency [1] | outcome [2] | Potency [5] | Potency [7] | outcome [8]

CC(C)NC[C@@H](O)COc1cccc2ccccc12
inactive: Potency [1] | outcome [2] | Potency [5] | Potency [7] | outcome [8] | Potency [10]

O=C1CCN(c2ccccc2)N1
inactive: Potency [1] | outcome [2] | Potency [5] | Potency [7] | outcome [8]

CC/C=C\CCOC(=O)C(C)C
inactive: Potency [1] | outcome [2] | Potency [7] | outcome [8]

CC(C)C[C@H](NC(=O)OCC1c2ccccc2-c2ccccc21)C(=O)O
inactive: Potency [1] | outcome [2] | Potency [5] | Potency [7] | outcome [8]

C[C@]12CCC(=O)C=C1CC[C@@H]1[C@@H]2CC[C@@]2(C)[C@H]1CC[C@]2(O)C(=O)CO
inactive: Potency [1] | outcome [2] | Potency [5] | Potency [6] | Potency [7] | outcome [8] | Potency [10]

Cn1cnc2c(F)c(Nc3ccc(Br)cc3Cl)c(C(=O)NOCCO)cc21
inactive: Potency [1] | outcome [2] | Potency [4] | Potency [5] | Potency [7] | outcome [8] | Potency [10]

C=CCCCCCCCCO
inactive: Potency [1] | outcome [2] | Potency [3] | Potency [5] | Potency [7] | outcome [8] | Potency [10]

OCc1ccccc1O
inactive: Potency [1] | outcome [2] | Potency [5] | Potency [7] | outcome [8]

COc1ccc2nc(NC(=O)Nc3ccccc3)sc2c1
inactive: Potency [1] | outcome [2] | Potency [4] | Potency [5] | Potency [7] | outcome [8]

Cc1ccc(C)c(N)c1
inactive: Potency [1] | outcome [2] | Potency [3] | Potency [5] | Potency [7] | outcome [8]

CC1=C(CC(=O)O)c2cc(F)ccc2/C1=C\c1ccc(S(C)(=O)=O)cc1
inactive: Potency [1] | outcome [2] | Potency [5] | Potency [7] | outcome [8] | Potency [10]

OC[C@H]1O[C@@H](O[C@H]2[C@H](O)[C@@H](O)[C@H](O)O[C@@H]2CO)[C@H](O)[C@@H](O)[C@H]1O
inactive: Potency [1] | outcome [2] | Potency [3] | Potency [5] | Potency [6] | Potency [7] | outcome [8] | Potency [10]

CCCCCCCCc1ccc(S(=O)(=O)O)cc1
inactive: Potency [1] | outcome [2] | Potency [5] | Potency [7] | outcome [8] | Potency [10]

CCN(CCCc1ccccc1)CCCc1ccccc1
inactive: Potency [1] | outcome [2] | Potency [7] | outcome [8] | Potency [10]
